The values below come from PubChem BioAssay (EPA / NIEHS).

The structures appear in SMILES notation. The source made the active and inactive calls. Rule for the calls: active = hit-call score of the fitted dose curve at least 0.9, where 1 is the maximum; inactive = score below 0.9.

Chain of Nuclear respiratory factor 1 (Homo sapiens) (Q16656 whole entry, looked up): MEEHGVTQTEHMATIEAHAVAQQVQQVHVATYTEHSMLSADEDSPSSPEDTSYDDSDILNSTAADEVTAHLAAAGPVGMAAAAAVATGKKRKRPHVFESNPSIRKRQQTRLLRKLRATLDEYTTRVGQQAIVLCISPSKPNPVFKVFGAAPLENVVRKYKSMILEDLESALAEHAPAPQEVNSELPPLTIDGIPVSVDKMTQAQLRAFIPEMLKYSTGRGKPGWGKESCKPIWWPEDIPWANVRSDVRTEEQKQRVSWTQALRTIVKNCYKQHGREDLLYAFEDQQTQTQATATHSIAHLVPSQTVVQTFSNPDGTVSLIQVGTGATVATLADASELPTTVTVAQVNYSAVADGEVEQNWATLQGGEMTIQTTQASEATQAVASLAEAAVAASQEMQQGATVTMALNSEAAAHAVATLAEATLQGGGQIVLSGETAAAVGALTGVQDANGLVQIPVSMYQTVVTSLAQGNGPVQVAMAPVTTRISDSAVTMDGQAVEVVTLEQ

This assay has as its target Nuclear respiratory factor 1 (Homo sapiens) (UniProt Q16656). The assay can be described thus: ATG_NRF1_CIS: Attagene CIS-FACTORIAL HepG2 Assay for human Nuclear Respiratory Factor 1 (NRF1) Orphan Gene (AID 2282987). To be noted: HepG2 NRF1 cis-element reporter, Attagene multiplex; actives raise or lower the signal. As for the experimental part:
ATG_CIS is a cell-based, multiplexed-readout assay that uses HepG2, a human liver cell line, with measurements taken at 24 hours after chemical dosing in a 24-well plate.ATG_NRF1_CIS is one of 52 assay component(s) measured or calculated from the ATG_CIS assay. It is designed to make measurements of mRNA induction, a form of inducible reporter, as detected with fluorescence intensity signals by Reverse transcription polymerase chain reaction (RT-PCR) and Capillary electrophoresis technology.Data from the assay component ATG_NRF1_CIS was analyzed into 1 assay endpoint. This assay endpoint, ATG_NRF1_CIS, was analyzed with bidirectional fitting relative to DMSO as the negative control and baseline of activity. Using a type of inducible reporter, measures of mRNA for gain or loss-of-signal activity can be used to understand the reporter gene at the transcription factor-level as they relate to the gene NRF1. Furthermore, this assay endpoint can be referred to as a primary readout, because this assay has produced multiple assay endpoints where this one serves a reporter gene function. To generalize the intended target to other relatable targets, this assay endpoint is annotated to the dna binding intended target family, where the subfamily is nuclear respiratory factors.
Human liver HepG2 cells are transiently transfected with multiple reporter transcription units (MRTUs) in 6-well plates using FuGene 6 reagent (Roche; 3 ml FuGene/1 mg DNA). The MRTU constructs are regulated by a cis-regulating element (promoter). […] A major difference between the CIS and TRANS system is that in CIS activities of endogenous TFs are measured, whereas the TRANS assay evaluates changes in activities of exogenous, chimeric NR-Gal4 proteins. […] At the end of 24 hour incubation, total RNA was isolated using TriZol reagent (Invitrogen). The isolated RNA is then reverse-transcribed using oligo(dT) primer and Mo-MLV reverse transcriptase (Invitrogen) with DNAse I (Ambion) treatment for 30 min. The one-tenth of the produced cDNA was amplified by PCR using Taq DNA polymerase (Invitrogen) and two reporter sequence-specific primers. The PCR products were fluorescently labeled by primer extension with 6-arboxyfluorescein (6-FAM) 5'-labeled reporter sequence-specific primer (2 min at 95 C, 20 s at 68 C and 10 min at 72 C) and these products were digested with 5U of HpaI (New England Biolabs) for 2h at 37 C. The fragments were purified using Qiaquick PCR columns (Qiagen), analyzed on an ABI 3130xL genetic analyzer (Applied Biosystems) with peak positions identified by using a set of X-rhodamine (ROX)-labeled MapMarker1000 molecular weight standards (BioVentures). The raw capillary electrophoresis data was processed using Attagraph software (Attagene).
Consider `[Cl][Sb]([Cl])[Cl]`, for which the call was inactive.

Regarding `O=P(O)(Oc1ccccc1)Oc1ccccc1`, the compound was called inactive.

In the case of `CC(Cc1ccc(C(C)(C)C)cc1)CN1C[C@@H](C)O[C@@H](C)C1` (stereo not given in full), the outcome was inactive.

`CC1CCCC1.[C-]#[O+].[C-]#[O+].[C-]#[O+].[Mn]`: the compound was classed as inactive.

As to `CCCCOC(=O)CCC(=O)OCCCC`, the outcome was inactive.

Consider `Clc1ccc(-c2ccccc2)cc1`, for which the compound was classed as inactive.

Take `O=S(=O)(c1ccccc1)c1ccccc1`: the result was inactive.

On to `O=C(O)COc1ccccc1`, for which the call was inactive.

As to `O=C1C=CC(=O)C=C1`, the result was inactive.

Turning to `O=P1(NCCCl)OCCCN1CCCl` (stereo not given), the call was inactive.

In the case of `NNc1ccccc1`, the call was inactive.

As for `COc1cc(OC)nc(Oc2cccc(Oc3nc(OC)cc(OC)n3)c2C(=O)O)n1`, the outcome was inactive.

`CCOP(=O)(OCC)OCC`: the result was inactive.

For `N#CCCCCC#N`, the outcome was inactive.

For `c1ccc(P(c2ccccc2)c2ccccc2)cc1`, the compound was called inactive.

Regarding `O=C(O)CCCc1ccc(N(CCCl)CCCl)cc1`, the call was inactive.

`SCc1ccco1`: the compound was called inactive.

Consider `COc1cc(OC)c(OC)cc1C=O`, for which the call was inactive.

Consider `CC(C)C#N`, for which the compound was classed as inactive.

As for `CCC(C)(C)O`, the compound was classed as inactive.

As for `C[N+](C)(C)CC(=O)O`, the call was inactive.

As to `CC=Cc1ccc2c(c1)OCO2`, the call was inactive.

For `Cc1ccc(C)c2ccccc12`, the result was inactive.

Take `Cc1ccc(OP(=O)(Oc2ccc(C)cc2)Oc2ccc(C)cc2)cc1` (tested in a mixture with another compound): the outcome was inactive.

Consider `Nc1ccccc1C(=O)OCCc1ccccc1`, for which the result was inactive.

Take `CC(=O)c1cc2c(cc1C)C(C)(C)C(C)CC2(C)C` (stereo not given): the compound was classed as inactive.

As to `Oc1ccc(C2(c3ccc(O)cc3)c3ccccc3-c3ccccc32)cc1`, the AC50 is 19.1 µM (active).

For the compound `O=c1[nH]c(Cl)c(Cl)cc1Cl`, the outcome was inactive.

In the case of `ClCCCCCCCl`, the outcome was inactive.

As for `CCCCNP(N)(N)=S`, the result was inactive.

With `COCC(=O)N(c1c(C)cccc1C)N1CCOC1=O`, the compound was classed as inactive.

Take `COC(=O)COc1ccc(Cl)cc1Cl`: the call was inactive.

Take `N#CC(c1ccccc1)c1ccccc1`: the result was inactive.

`O=C(O)CCl`: the outcome was inactive.

For the compound `c1ccc2c(c1)CCCC2`, the result was inactive.

Regarding `CC(C)(C)C(=O)CCl`, the compound was called inactive.

On to `N#CCNCC#N`, for which the result was inactive.

`CCCCOP(=O)(O)OCCCC`: the compound was called inactive.

In the case of `CCCCCCCCCCCC#N`, the compound was called inactive.

As for `Cc1cc(C)c(C2=C(OC(=O)CC(C)(C)C)C3(CCCC3)OC2=O)c(C)c1`, the compound was classed as inactive.
